Source: PubChem
Shown are actives, neighbours in structure and some others; about 8.1% of the full set was active somewhere.
MCF10A rereplic – A quantitative high throughput screen for small molecules that induce DNA re-replication in MCF 10a normal breast cells; MCF 10A DNA re-replication, Hoechst nuclear intensity, 48 h; 2.9% of 350,000 active; AID 624296, 2012; Potency, µM (doses to about 46.1 µM), for inactives: at the top dose activity, positive = re-replication, actives largely listed as activators; note: % of control where 0% means no effect; nearly all actives have a fitted effect of over 50% in size
ELG1 DNA repair – qHTS screen for small molecules that inhibit ELG1-dependent DNA repair in human embryonic kidney (HEK293T) cells expressing luciferase-tagged ELG1. HEK293T ELG1-luciferase reporter, luminescence, 16 h; DNA damage induced by 5-fluorouridine. Potency, µM (titrated, usually from 46.1 µM), for the others: top-dose activity change, negative = inhibition, hits mostly inhibitors. 2.3% of 330,000 active. AID 504467, 2011; note: % is set by controls: 0 for no effect and ±100 for the full control effect; nearly all actives have a fitted effect of over 55% in size
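Quantitative HTS, concentration-response format. 2,000 cells/well co-treated with 5-fluorouridine and compound, 16 hr in 5% CO2 at 37 °C; ONE-Glo luminescence read after 30 min.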
SW480 rerep – A quantitative high throughput screen for small molecules that induce DNA re-replication in SW480 colon adenocarcinoma cells. SW480 DNA re-replication, Hoechst DNA content imaging, 48 h. Potency, µM (titrated, usually from 46.1 µM), for the others: at the top dose re-replication activation, most hits filed as activators. 1.8% of 340,000 active; note: % of control where 0% means no effect; nearly all actives have a fitted effect of over 55% in size
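Quantitative HTS format with DMSO vehicle controls; 48 hr drug incubation at 37 C, then 40 min Hoechst staining and scanning imager measurement at 405 nm excitation.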
KB-V1 cytotox – qHTS assay for MDR1-selective chemotherapeutics: Primary screen using the drug-selected MDR subline cells KB-V1; 3.4% of 400,000 active; AID 1347076, 2019; KB-V1 MDR cells viability, CellTiter-Glo, 72 h; Potency, µM (highest dose often 46.1 µM), hits mostly cytotoxic; note: % is set by controls: 0 for no effect and ±100 for the full control effect; nearly all actives have a fitted effect of over 60% in size
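qHTS viability screen in drug-selected KB-V1 MDR cells: 72 h compound treatment at 37 degrees C, ATP luminescence end point.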
KB-3-1 cytotox – qHTS assay for MDR1-selective chemotherapeutics: Primary screen using the parental adenocarcinoma cell KB-3-1; KB-3-1 viability, CellTiter-Glo ATP luminescence, 72 h; Potency, µM (top dose mostly 46.1 µM), usual class: cytotoxic; 1.4% of 400,000 active; AID 1347075, 2019; note: % is set by controls: 0 for no effect and ±100 for the full control effect; nearly all actives have a fitted effect of over 60% in size
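Viability of parental KB-3-1 cells, measured by CellTiter-Glo luminescence, followed a 72 h incubation at 37 °C with pinned compounds in phenol-red-free DMEM containing 10% FBS.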
Numbers without * were called inactive; i = inactive; u = inconclusive; x = no result given; ! = a repeat was not active; [ ] = another dose, or the depositor's remark. Calls come from the whole dose curve; as a rule, active = well fitted curve in the direction sought with a large enough effect; inconclusive = small, poorly fitted or top-dose-only effect, or another doubt; inactive = no such curve, though single readings can be large; an effect the other way counts as inactive or inconclusive. Potency is the fitted concentration of half-maximal effect.

SMILES | MCF10A rereplic | ELG1 DNA repair | SW480 rerep | KB-V1 cytotox | KB-3-1 cytotox
COc1cc(C2CC(=O)Nc3cc4c(cc32)OCO4)cc(OC)c1O (centres undefined) | x | x | x | i | u
Cc1cc(NC(=O)CSc2nnc(COc3cccc(C)c3C)n2Cc2ccco2)no1 | 0% | u | -13% | i | i
CN(C(=O)CSC1=Nc2ccccc2C2=NC(c3ccccc3)C(=O)N12)C1CCCCC1 (centres undefined) | u | -1% | 10% | 5.2µM* | i
O=C(O)c1[nH]c2ccccc2c1C(c1c(F)cccc1Cl)c1c(C(=O)O)[nH]c2ccccc12 | -1% | -16% | -1% | i | i
O=C(Nc1cccc2nsnc12)c1ccc(-c2cccc(Cl)c2)o1 | 5.8µM* | u | 3%[9.22 µM] | i | i
CC1Cc2nc(SCC(=O)N3CCN(c4ccccc4)CC3)n(CCc3ccccc3)c(=O)c2S1 (centres undefined) | 6% | 15µM* | -3% | i | i
CCN(CC)S(=O)(=O)c1cc(NC(=O)C(C)OC(=O)c2[nH]c(C)c(C(C)=O)c2C)ccc1C (centres undefined) | u | 10µM* | 4% | 21µM* | u
CCCCCNC(=O)c1[nH]c(C(F)(F)F)nc1-c1ccccc1 | x | x | x | i | i
CCOc1ccccc1NC(=O)C(OC(=O)c1ccccc1O)c1ccccc1 (centres undefined) | 21% | 11% | -7% | 12µM* | i
COc1cc2c[n+](C)c3c4ccccc4ccc3c2cc1OC | -8% | x | u | u | 9.2µM*
COCCCNC(=S)N1CCCN(c2nc3cc(C)ccc3cc2C#N)CC1 | u | 21µM* | u | u | i
COc1ccc(OC)c(NC(=O)/C=C/c2ccc(S(=O)(=O)N3CCOCC3)cc2)c1 | 7% | -23% | -2% | i | i
CCCNC(=O)c1sc2c(c1C(=O)Nc1ccccn1)CCCC2 | u | u | 0% | u | i
O=C(Nc1ccc(N2CCOCC2)cc1)c1cccc(S(=O)(=O)N2CCCCC2)c1 | 4% | 16µM* | -2% | i | i
COc1ccc(N2CCN(C3CCCN(Cc4cccc(C(C)=O)c4)C3)CC2)cc1 (centres undefined) | 23µM* | 1% | -16% | i | i
O=C1C=C(c2ccc3ncccc3c2)C[C@@H](c2ccc(Cl)cc2)C1 | 23µM* | u | 8% | u | u
CCOC(=O)c1cccc(-n2c(C)nc3ccccc3c2=O)c1 | 3% | 4% | -5% | i | i
COc1ccc(NC(=O)c2ccc3c(c2)CCN3S(=O)(=O)c2ccccc2)c(OC)c1 | -7% | -19% | 1% | i | i
COc1ccccc1OCCn1cc(C(=O)c2ccco2)c2ccccc21 | 15% | u | -10% | 13µM* | i
CCCCNC(=O)CCC(=O)Nc1ccc2nc(N3CCC(C)CC3)cc(C)c2c1 | 21µM* | u | u | i | i
CC(NC(=O)/C(=C/c1ccc(OC(F)F)cc1)c1ccccc1)c1ccccc1 (centres undefined) | u | -26% | 19% | 6.5µM* | u
COc1ccccc1OCCn1c(=S)[nH]c2ccccc21 | u | -16% | u | 23µM* | u
COc1ccc(C2=Nc3ccccc3N(C(=O)c3ccc4ncccc4c3)C2C(=O)NC(C)(C)C)cc1 (centres undefined) | x | x | x | u | i
Cc1ccc(S(=O)(=O)N(C)C)cc1NC(=O)c1c(-c2c(F)cccc2Cl)noc1C | -1% | 26µM* | -102% | u | i
COc1ccc(OC)c(CCNC(=O)c2ccc3c(c2)N(Cc2ccc(F)cc2)CCS3)c1 | 13µM* | u | 6% | u | u
SMILES | MCF10A rereplic | ELG1 DNA repair | SW480 rerep | KB-V1 cytotox | KB-3-1 cytotox
O=c1[nH]c(=S)[nH]c2c1[C@H](CCc1cccc(Cl)c1)O[C@H](C1CC1)C2 | x | x | x | i | i
Cc1cccnc1Nc1nc(-c2ccccc2)cs1 | 10% | u | -66% | i | i
COc1ccc(CNC(=O)CCCn2nc(C)c([N+](=O)[O-])c2C)cc1OC | -1% | u | -5% | u | i
CC(C)c1cc(N2CCN(C(=O)c3ccco3)CC2)n2c(nc3ccccc32)c1C#N | 23µM* | -19% | 29% | i | i
COc1ccc(NC(=S)Nc2cccc3ccccc23)cc1OC | 0% | 2% | 0% | i | i
CCCCc1nc(NCCNC(=O)c2ccccc2)c(C#N)c2c1CSC(C)(C)C2 | u | u | u | u | i
CCc1cc(=O)oc2cc3oc(C)c(C)c3cc12 | 11% | u | 0% | u | i
Cc1ccc(CSCC(=O)N(C)CC(=O)Nc2ccccc2C(F)(F)F)cc1 | 12% | -7% | 3% | u | i
CC(=O)Nc1nc(C)c(-c2csc(Nc3ccc(O)cc3)n2)s1 | 18µM* | u | u | i | 8.2µM*
CCCCCC(=O)N1C[C@@H](O)[C@H](n2cc(C3CC3)nn2)C[C@@H]1c1ccc(C)cc1 | x | x | x | i | i
CC(C)(C)SCCNC(=O)/C=C/c1ccc(F)cc1 | -5% | u | 4% | i | i
COc1cccc2c1OCC(CN1CCN(Cc3ccccc3F)C(CCO)C1)=C2 (centres undefined) | 0.73µM* | u | u | u | i
CCN(CC)S(=O)(=O)c1ccc(N2CCOCC2)c(NC(=O)c2cc(C)cc(C)c2)c1 | 12% | 8.2µM* | 9% | i | i
CCOC(=O)c1c(C)nc2c(c1C)/C(=N/O)CC(C)(C)C2 | 1% | 18µM* | 7% | u | i
CCc1c(C#N)c(SCc2c(C)noc2C)nc2c1C(=O)CC(C)(C)C2 | 9.2µM* | u | -5% | u | i
COc1ccccc1-c1nc(-c2ccc(C)nc2OC)no1 | 1% | u | -3% | i | i
COc1ccc(C2CC(c3ccccc3OC(=O)/C=C/c3ccccc3)=NN2C(C)=O)cc1 (centres undefined) | 3% | 4% | -5% | i | i
COc1ccccc1C1(CCNS(=O)(=O)c2ccc(C)cc2)CCOC(C(C)C)C1 (centres undefined) | u | u | u | 3.7µM* | u
Cc1cccc(C2CC(c3ccccc3)Nc3nc(N)nn32)c1 (centres undefined) | -1% | 15% | 0% | i | i
CC(C)(C)[C@@H]1CCC(=O)N(CC[C@H](N=[N+]=[N-])c2ccccc2)CC1 | 21µM* | u | -1% | 21µM*! | i
